Compound activity deposited in PubChem BioAssay by National Center for Advancing Translational Sciences (NCATS).
A selection: hits, their analogues and other compounds. The true share with any hit is near 9.9%.
KB-3-1 cytotox: kills parental KB-3-1 adenocarcinoma cells; KB-3-1 viability, CellTiter-Glo ATP luminescence, 72 h; Potency, µM (doses to about 46.1 µM), usual class: cytotoxic; 400,000 tested, 1.4% active; AID 1347075; also: potency is read from the fitted curve at half-maximal effect; % is scaled to controls: 0 for no effect and ±100 for the full control effect; nearly all actives have a fitted effect of over 60% in size
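Viability of parental KB-3-1 cells, measured by CellTiter-Glo luminescence, followed a 72 h incubation at 37 °C with pinned compounds in phenol-red-free DMEM containing 10% FBS.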
KB-V1 cytotox: kills drug-selected multidrug resistant KB-V1 cells; KB-V1 MDR cells viability, CellTiter-Glo, 72 h; Potency, µM (series often up to 46.1 µM), hits mostly cytotoxic; 400,000 tested, 3.4% active; AID 1347076; also: potency is read from the fitted curve at half-maximal effect; % is scaled to controls: 0 for no effect and ±100 for the full control effect; nearly all actives have a fitted effect of over 60% in size
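KB-V1 MDR subline cells in DMEM (phenol-red free, 10% FBS) exposed to compounds in qHTS concentration series for 72 h at 37 degrees C. Viability read by CellTiter-Glo luminescence; concentration-effect curves fitted after normalization and correction.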
IL-1B inflam inh: inflammasome signaling inhibition, IL-1 beta readout. THP-1 LPS/ATP IL-1B secretion, AlphaLISA, 16 h; hits give low values. 360,000 tested, 4.7% active. AID 743279. activity change, % at 57.5 µM; in the data active = activity change below about -50%; inconclusive = mostly about -30% to -49%; also: % is scaled to controls: 0 for no effect and ±100 for the full control effect
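THP-1 cells pretreated 1 hr with compounds (up to 57.5 uM final), then stimulated with LPS (250 ng/mL final) plus ATP (1.25 mM final); secreted IL-1B measured by AlphaLISA after 16 hr, decreased signal indicating inhibition.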
SW480 rereplic: inducers of DNA re-replication in SW480 colon cancer cells | 340,000 tested, 1.8% active | Potency, µM (top dose mostly 46.1 µM), for the others: at the top dose re-replication activation, hits mostly activators | SW480 DNA re-replication, Hoechst DNA content imaging, 48 h; also: potency is read from the fitted curve at half-maximal effect; % of control where 0% means no effect; nearly all actives have a fitted effect of over 55% in size
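Readout is total intensity of Hoechst-stained nuclei, excited at 405 nm and collected at 500-530 nm. Compound treatment lasted 48 hr at 37 C in 5% CO2 before staining.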
MCF10A rerep: DNA re-replication induction in MCF 10a cells | Potency, µM (highest dose often 46.1 µM), for the others: at the highest dose activity, positive = re-replication, actives largely listed as activators | 350,000 tested, 2.9% active | MCF 10A DNA re-replication, Hoechst nuclear intensity, 48 h | AID 624296; also: potency is read from the fitted curve at half-maximal effect; % of control where 0% means no effect; nearly all actives have a fitted effect of over 50% in size
An asterisk follows results filed as active; i = inactive; ? = inconclusive; nt = not tested or not shown; [ ] = remark or other dose. Unless noted, calls follow the shape of the dose curve; as a rule, active = well fitted curve in the direction sought with a large enough effect; inconclusive = small, poorly fitted or top-dose-only effect, or another doubt; inactive = no such curve, though single readings can be large; an effect the other way counts as inactive or inconclusive.

SMILES	KB-3-1 cytotox	KB-V1 cytotox	IL-1B inflam inh	SW480 rereplic	MCF10A rerep
CC(C)OCCCNC(=O)C(=O)Nc1c2c(nn1-c1ccccc1)CS(=O)(=O)C2	i	i	nt	nt	nt
CCn1ccnc1CN(C)Cc1cn(C)nc1-c1ccccc1F	i	i	-5.3	1.1%	1.9%
COc1ccccc1[C@H]1C(c2ccccc2)=NN(c2ccccc2)[C@@H]1CO	i	i	-21.4	13µM*	1.84µM*
Cc1cccc(N2CC(c3nc4ccccc4n3CCC3CCCCC3)CC2=O)c1 (stereo unspecified)	?	i	nt	nt	nt
Cc1ccc2c(c1)cc(CN(Cc1cccnc1)C(=O)NCc1ccccc1)c1nnnn12	?	2.59µM*	-3.4	8.5%	15.4%
CNc1ccc(Br)cc(C(=O)/C=C/c2cccc(OC)c2OC)c1=O	i	i	-11.8	-19.2%	0.5%
S=c1[nH]cnc2scc(-c3ccc(Br)cc3)c12	?	?	-18.3	11.6µM*	?
COc1ccc(CCN2C(=S)N(C)C(=O)C2CC(=O)Nc2ccc(OC)cc2)cc1 (stereo unspecified)	i	i	-4.3	?	-4.6%
COc1ccc(CCCNC(=O)C2Cc3c(-c4cccc(C(C)=O)c4)ccnc3O2)cc1 (stereo unspecified)	6.51µM*	20.6µM*	0.0	nt	nt
CC(=O)ON=C1C=CC(=C(C#N)c2ccccc2)C=C1	3.66µM*	7.31µM*	-111.1*	nt	nt
CC(Cn1cnc2ccccc21)C(=O)O (stereo unspecified)	i	i	2.5	0.6%	-0.3%
NC(=O)c1cccc(-c2cnc(N)c(C(=O)c3cccnc3)n2)c1	?	i	-95.0*	1.5%	?
COc1ccc(-c2cc(C(F)(F)F)n3nc(C(=O)Nc4ccc(Cl)cc4C(F)(F)F)cc3n2)cc1OC	?	i	nt	nt	nt
O=C(Nc1cccc(Cl)c1)c1cccc(Oc2ccc([N+](=O)[O-])cc2Cl)c1	i	?	-59.4*	4.11µM*	?
COc1cc(C)cc(C(=O)C=Cc2ccccc2)c1O	i	i	-59.0*	?	?
Cc1ccccc1Cn1cnc2nc3c(cc2c1=O)CC(C)CC3 (stereo unspecified)	i	i	nt	nt	nt
O=S(=O)(c1ccc(-c2nc3ccccc3s2)cc1)N1CCCC1	i	?	1.4	-9.7%	-2.2%
O=C1S/C(=C\C=C\c2ccco2)C(=O)N1c1ccccc1	i	i	-78.1*	?	?
CN1C(=O)C(O)(CC(=O)c2ccc3c(c2)OCO3)c2ccccc21 (stereo unspecified)	i	i	3.2	-10.8%	-10.3%
COc1ccc(NC(=O)Cc2ccc(Cl)cc2)cc1NC(=O)c1ccco1	i	7.31µM*	-55.9*	7.5%	10.9%
Cc1[nH]c2ccccc2c1CN1CCC(Cc2ccccc2)CC1	i	18.4µM*	-85.1*	?	21.2%
COc1ccc(-c2nc3ccccc3nc2-c2ccc(OC)c(OC)c2)cc1OC	i	i	-13.9	20.1%	1.4%
Cc1nc(-c2ccc(C(=O)Nc3ccccc3F)cc2)cs1	?	11.6µM*	-14.5	-7.9%	-1.8%
Cc1ccc(NC(=O)C2Cc3ccccc3N2C(=O)c2ccccc2)cc1Cl (stereo unspecified)	i	i	nt	nt	nt
O=C(OCn1ncc(Cl)c(Cl)c1=O)c1ccc(C(F)(F)F)cc1	7.31µM*	6.51µM*	-99.2*	6.51µM*	6.51µM*
SMILES	KB-3-1 cytotox	KB-V1 cytotox	IL-1B inflam inh	SW480 rereplic	MCF10A rerep
CCCCCCCCN1C(=O)[C@H](CC(=O)N2CCN(C(=O)C3CC3)CC2)C[C@@]2(C(=O)OC)CC(C)(C)CC=C12	?	?	-59.5*	nt	nt
Fc1ccccc1CNC(=S)Nc1cccc(C(F)(F)F)c1	?	?	-98.1*	8.3%	?
O=C1OCCN1c1ccccc1	i	i	2.4	-0.1%	-2.8%
CC(C)Cn1c(/C=C/c2ccccc2)nc2ccccc21	i	i	-66.4*	5.0%	7.6%
Cc1ccc(NS(=O)(=O)c2csc(C(N)=O)c2)cc1C	i	i	32.0	-1.2%	?
O=c1[nH]c(SCc2ccccc2)nc2[nH]ncc12	i	i	-3.5	-1.0%	-29.6%
COC(=O)Nc1ccc(S(=O)(=O)N2CCCCCC2)cc1	i	18.4µM*	20.2	19.4%	?
CC1CCN(CCCOc2ccc(Br)cc2Cl)CC1	i	?	-59.8*	-0.4%	14.9%
O=C(Nc1ccc(S(=O)(=O)N2CCOCC2)cc1)C1CCN(S(=O)(=O)c2ccccc2)CC1	?	i	2.5	3.9%	-5.0%
c1ccc(CN2CCN(CCOCCOc3cccc4ccccc34)CC2)cc1	i	?	-81.2*	4.0%	?
CCNC(=S)Nc1scc(-c2ccccc2)c1C(=O)OCC	?	?	9.5	3.7%	?
CCN1CCN(c2nc3c(C)cccn3c(=O)c2/C=C(\C#N)C(=O)NCCCOC)CC1	i	i	-18.5	20.6µM*	18.4µM*
CCCC1=Nc2cc(C(=O)N3CCCC3)ccc2Sc2ccc(C)cc21	i	?	11.6	?	?
O=C(CSc1ccccc1F)NC(=O)c1ccccc1Br	i	i	0.6	2.4%	-1.3%
CC(C)(C)c1ccc(-c2nc3n(c(=O)c2C#N)CCS3)cc1	i	?	-10.7	3.4%	-1.6%
O=C(C1CCC(C(=O)N2CCc3ccccc32)CC1)N1CCc2ccccc21 (stereo unspecified)	i	i	-3.5	-6.1%	0.8%
OC(Br)C(O)C(O)N1CCCc2ccccc21 (stereo unspecified)	i	i	nt	nt	nt
CC(=O)Oc1ccc(C(=O)Nc2cc(C)ccc2NC(=O)COc2ccccc2)cc1	i	16.4µM*	0.0	-3.6%	-0.6%
COc1ccc(-c2cc(NC=O)c3ncc(-c4cc(OC)c(OC)c(OC)c4)n3c2)cc1	?	0.0461µM*	108.1	nt	nt
CCc1ccc2[nH]c3nc(C)cc(C)c3c(=O)c2c1	i	6.51µM*	0.0	7.6%	?
